# ClpP mod: qHTS Assay for Activators of ClpP | ATP-dependent Clp protease proteolytic subunit (Bacillus subtilis (strain 168)), P80244 | Potency, µM (top dose mostly 57.5 µM), inactives show at the highest dose activity change, negative = active | purified B. subtilis ClpP, FRET peptide cleavage, 20 min | actives 1.9% (n = 340,000); active = well fitted falling curve with a large enough effect; inconclusive = small, poorly fitted or top-dose-only effect; inactive = no such curve, though single readings can be large or run the other way; note: potency is the fitted concentration of half-maximal effect; the source files actives as falling curves though it sought activators and does not explain the sign; nearly all actives have a fitted effect of over 65% in size
#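 Buffer: 100 mM Tris/HCl pH8, 100 mM KCl, 0.05% low protease BSA, 2.5% glycerol, 0.01% Tween-20. ClpP 10 microg/mL final; 20 min RT; delta FRET normalized to ADEP and DMSO controls.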
# Mito fusion yeast: blocks mitochondrial division or promotes mitochondrial fusion; S. cerevisiae fusion-defective mutant growth rescue, CellTiterGlo 48 h; actives 0.23% (n = 320,000); AID 485298; Potency, µM (titrated, usually from 46.1 µM), for inactives: top-dose growth rescue (activation), actives largely listed as activators; note: potency is the fitted concentration of half-maximal effect; % of control where 0% means no effect; nearly all actives have a fitted effect of over 45% in size
#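 Read-out: ATP-based luminescence (CellTiterGlo, 10 min ambient) reporting growth of fusion-defective ts yeast after 48 hours at 37C on glycerol/ethanol YPEG medium in the presence of compound.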
# uPA surface inh: inhibitors of cell surface uPA generation | Potency, µM (series often up to 38.3 µM), without a hit: at the top dose activity change, negative = inhibition, usual class: inhibitors | AID 540303 | cell surface uPA generation assay, qHTS | actives 0.31% (n = 330,000); active = well fitted inhibition curve with a large enough effect; inconclusive = small, poorly fitted or top-dose-only effect; inactive = no such curve, though single readings can be large or run the other way; tested in mouse RAW 264.7 cells; note: potency is the fitted concentration of half-maximal effect; % is set by controls: 0 for no effect and ±100 for the full control effect; nearly all actives have a fitted effect of over 55% in size
# B2AR arrestin: beta2AR (human) beta-arrestin recruitment activity; P07550; beta-arrestin recruitment to beta2AR, cell-based reporter; Potency, µM (series often up to 46.1 µM), without a hit: at the highest dose activation, actives largely listed as activators; actives 0.02% (n = 330,000); AID 492947;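 note: potency is the fitted concentration of half-maximal effect; 0% = DMSO controls and full agonism = EC100 isoproterenol or metaproterenol; nearly all actives have a fitted effect of over 65% in size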
# Target sequence (P07550 whole entry, looked up): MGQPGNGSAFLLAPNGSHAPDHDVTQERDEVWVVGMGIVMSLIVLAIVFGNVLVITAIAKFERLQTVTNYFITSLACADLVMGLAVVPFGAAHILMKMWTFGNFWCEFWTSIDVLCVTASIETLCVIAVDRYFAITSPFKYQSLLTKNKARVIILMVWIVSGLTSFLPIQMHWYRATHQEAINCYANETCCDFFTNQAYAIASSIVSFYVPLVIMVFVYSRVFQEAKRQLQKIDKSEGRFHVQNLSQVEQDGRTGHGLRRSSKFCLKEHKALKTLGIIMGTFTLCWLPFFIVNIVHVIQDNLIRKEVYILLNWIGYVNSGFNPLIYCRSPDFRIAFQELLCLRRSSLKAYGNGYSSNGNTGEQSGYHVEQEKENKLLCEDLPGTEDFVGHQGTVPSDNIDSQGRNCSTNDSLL
# p53 reactivator: mutant p53 re-activation in reporter cells | H1299 p53-A138V BP100-luciferase reporter, luminescence, 24 h | Potency, µM (doses to about 92.2 µM), without a hit: at the top dose activity change, positive = activation, actives largely listed as activators | actives 0.063% (n = 320,000) | AID 504706; note: potency is the fitted concentration of half-maximal effect; % of control where 0% means no effect; nearly all actives have a fitted effect of over 45% in size
#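 H1299 (p53-null), stable ts p53-A138V + BP100-Luc; 1000 cells/well, Opti-MEM/10% FBS; cpd 4 pt, 1:5; 24 h, 37 deg C, 5% CO2; detection reagent 10 min RT; luminescence.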
# Giardia kill: Giardia lamblia killing; Giardia lamblia trophozoite viability; activity change, % at 7.66 µM, hits read low; actives 0.15% (n = 340,000); in the data active = activity change below about -80%; inconclusive = between about -30% and that limit;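 note: parasites exposed to compound for two days anaerobically before the ATP read; % is set by controls: 0 for no effect and ±100 for the full control effect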
#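 Trophozoites 100 cells/well + cpd; 48 hrs, 37 deg C, anaerobic. ATPLite 1-Step added, 15-30 min RT, luminescence read (ATP-based viability).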
# * marks the source's active call; other numbers are inactive results; ? = inconclusive; · = not tested or not shown; [ ] = remark or other dose. Most compounds without a hit are left out; they make up all but 2.1% or so of the library. Unless noted, calls come from the whole dose curve; as a rule, active = well fitted curve in the direction sought with a large enough effect; inconclusive = small, poorly fitted or top-dose-only effect, or another doubt; inactive = no such curve, though single readings can be large; an effect the other way counts as inactive or inconclusive.
SMILES,ClpP mod,Mito fusion yeast,uPA surface inh,B2AR arrestin,p53 reactivator,Giardia kill
Cc1cccn2cc(-c3ccc(S(=O)(=O)N4CCCCC4)cc3)nc12,·,-4%,-1%,0%,1%,-10
O=c1nc2n(CCO)c3ccccc3cc-2c(=O)[nH]1,32µM*,·,6%,·,·,9
Cc1ccc(C)c(C2NC(=O)c3ccccc3N2)c1 (configuration not stated),5%,6%,?,0%,0%,-2
COc1ccc(OC)c(NC(=O)CC2C(=O)NCCN2C(=O)C(F)(F)F)c1 (configuration not stated),-3%,·,·,·,·,·
COc1ccc(NS(=O)(=O)c2ccc(Br)cc2)cn1,·,18%,-3%,0%,0%,1
O=C(Nc1cccc(F)c1)C1CCN(C(=O)c2ccc(Cl)cc2)CC1,25µM*,6%,-8%,2%,-4%,3
COc1cc(CN2CCNC(=O)C2CC(=O)N(C)CCCN2CCOCC2)cc(OC)c1 (configuration not stated),-2%,1%,1%,-1%,13%,-9
COc1cc(OC)c(C2=NOC(C(=O)NCc3cccnc3)C2)cc1Cl (configuration not stated),-12%,-1%,10µM*,-1%,1%,1
O=c1cc(CN2CCN(c3ccccc3F)CC2)c2c(ccc3ccccc32)o1,28µM*,·,·,·,·,·
C(=C\c1nc2ccccc2o1)/c1ccc2c(c1)OCO2,8%,·,·,·,·,·
Cn1nnnc1Sc1ncnc2scc(-c3ccccc3Cl)c12,·,-4%,10µM*,-3%,-41%,12
O=C1CC(C(=O)N2CCN(c3ccccn3)CC2)CN1Cc1ccccc1Cl (configuration not stated),32µM*,0%,-9%,0%,2%,-7
CCOc1ccc(N(CC)S(=O)(=O)N2CCCC(C(=O)NCCc3ccccc3OC)C2)cc1 (configuration not stated),-28%,·,·,·,·,·
Cc1cnc([N+](=O)[O-])n1CCOC(=O)NC(=O)c1ccc(C(F)(F)F)cc1,·,1%,-3%,0%,-3%,-91*
CCOC(=O)c1c(C2COc3ccccc3O2)csc1NC(=O)c1ccccc1 (configuration not stated),14µM*,-3%,·,0%,1%,1
O=C(c1ccc(-n2cncn2)c([N+](=O)[O-])c1)N1CCN(S(=O)(=O)c2c(F)cccc2F)CC1,2%,-1%,2%,0%,5%,10
COc1cc(SC)ccc1C(=O)N1CCn2c3c(c4cc(C)ccc42)CCCC31 (configuration not stated),-4%,·,·,·,·,·
CCOC(=O)c1[nH]cnc1C(=O)Nc1cccc(N)n1,14µM*,0%,1%,0%,9%,-11
COc1cccc(-n2cnc3sc4c(c3c2=O)CCC4)c1,32µM*,5%,-2%,0%,-3%,-5
O=C(NC1CCCCCC1)c1c(O)c2ccccc2[nH]c1=O,-7%,-6%,-1%,-1%,11%,6
CCOC(=O)C(C)Oc1cccc2c(=O)n(CC(=O)NCc3ccc(F)cc3)ccc12 (configuration not stated),-19%,-2%,0.32µM*,-1%,5%,-12
COc1cc2cc(CN(CCc3cccc(C)c3)C(=S)NCCCN(C)C)c(=O)[nH]c2cc1OC,28µM*,-1%,-4%,-1%,2%,14
O=C(O)c1cc(/C=C/c2ccc(N3CCOCC3)cc2)nc2ccccc12,·,8%,-19%,0%,-9%,?
CCOC(=O)N1CCN(C(=O)Nc2ccc3oc(C)nc3c2)CC1,-2%,-4%,2%,0%,-4%,15
Cc1cc(=O)n(CC(=O)N2CCCc3ccccc32)c2c1c(C)nn2-c1cccc(F)c1,-2%,·,·,·,·,·
NC(=O)c1c(NC(=O)COC(=O)c2ccc(S(=O)(=O)Nc3ccccc3)cc2)sc2c1CCCC2,20µM*,-4%,-2%,0%,-4%,3
c1ccc(-c2ccc(-c3nc(-c4cccnc4)no3)cc2)cc1,14µM*,1%,-22%,0%,36%,-5
COc1ccc(Cc2c(C(C)(C)C)nc3c(C)cc(Br)cn23)c(C)c1,-5%,·,·,·,·,·
COc1ccc2c(c1)c[n+](C)c1c3cc(OC)c(OC)cc3ccc21,-14%,·,·,·,·,·
